Screening results: PubChem, National Center for Advancing Translational Sciences (NCATS)
D3 antag: blocks the human D3 dopamine receptor | P35462 | D3R cells, DiscoveRx beta-arrestin luminescence, antagonist mode; active compounds read low | max response, negative = inhibition, % | hit rate 2.5% among 360,000 | AID 652054; in the data active means max response below about -50%; inconclusive means no clear call, values can overlap the other calls; further: on the % scale 0 is the no-effect control and ±100 the full control effect
Target sequence (P35462 whole entry, looked up): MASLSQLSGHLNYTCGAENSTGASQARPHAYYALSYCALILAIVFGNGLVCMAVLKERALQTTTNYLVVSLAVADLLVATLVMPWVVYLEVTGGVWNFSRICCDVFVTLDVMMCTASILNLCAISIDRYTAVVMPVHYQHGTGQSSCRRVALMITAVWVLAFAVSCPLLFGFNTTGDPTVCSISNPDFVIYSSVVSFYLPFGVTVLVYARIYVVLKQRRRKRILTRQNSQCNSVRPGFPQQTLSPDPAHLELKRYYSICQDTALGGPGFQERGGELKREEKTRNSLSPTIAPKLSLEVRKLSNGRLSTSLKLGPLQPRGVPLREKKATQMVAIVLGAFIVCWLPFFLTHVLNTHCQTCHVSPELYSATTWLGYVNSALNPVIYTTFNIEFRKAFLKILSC
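Cells expressing the human receptor were seeded at 1500 cells/well, incubated overnight at 37 degrees C in 5% CO2, then exposed to library compounds with dopamine controls for 90 minutes at 37 degrees C before luminescent detection.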
D3 ag: activates the human D3 dopamine receptor; P35462; D3R DiscoveRx beta-arrestin cells, luminescence, 90 min; max activation, %; hit rate 0.58% among 410,000; AID 652048; in the data active means max activation above about 30%; further: 0% is about no effect
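Cells at 1500/well, incubated overnight, then treated with pinned compounds (dopamine as control) for 90 min at 37 degrees C. DiscoveRx reagent added for 30 - 60 minutes at room temperature; luminescence read.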
DT40 TDP1 CPT: DT40-hTDP1 cell growth loss with CPT. chicken DT40 Tdp1-/-;hTDP1 cells + 20 nM CPT, ATP luminescence, 48 h. Potency, µM (titrated, usually from 46.2 µM), for inactives: top-dose activity change, negative = growth inhibition, most hits filed as inhibitors. hit rate 12% among 420,000. AID 686979; further: potency means the concentration at half of the fitted maximal effect; on the % scale 0 is the no-effect control and ±100 the full control effect; nearly all actives have a fitted effect of over 55% in size
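Chicken DT40 Tdp1-/- cells complemented with human TDP1, 400 cells/well, exposed to compounds plus 20 nM camptothecin for at least 48 h at 37 C; viability read as ATP content by CellTiter-Glo luminescence.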
IL1B secr inh: blocks inflammasome-driven IL-1 beta release; THP-1 LPS/ATP IL-1B secretion, AlphaLISA, 16 h; active compounds read low; activity change, % at 57.5 µM; hit rate 4.7% among 360,000; AID 743279; in the data active means activity change below about -50%; inconclusive means mostly about -30% to -49%; further: on the % scale 0 is the no-effect control and ±100 the full control effect
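Secreted IL-1B measured by AlphaLISA bead assay after 16 h compound exposure of THP-1 cells; compounds (final up to 57.5 uM) added 1 h before LPS (250 ng/mL) and ATP (1.25 mM) stimulation; lower signal means less secretion.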
TDP1 cell noCPT: qHTS for Inhibitors of human tyrosyl-DNA phosphodiesterase 1 (TDP1): qHTS in cells in absence of CPT; AID 686978, 2013; DT40 Tdp1-/- hTDP1 cells, no CPT, ATP luminescence, 48 h; hit rate 15% among 420,000; Potency, µM (top dose mostly 46.2 µM), without a hit: at the highest dose activity change, negative = growth inhibition, most hits filed as inhibitors; further: potency means the concentration at half of the fitted maximal effect; on the % scale 0 is the no-effect control and ±100 the full control effect; nearly all actives have a fitted effect of over 55% in size
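Stably hTDP1-transfected Tdp1-null chicken DT40 cells were treated with library compounds minus camptothecin and grown for at least 48 hr at 37 °C, after which cellular ATP was quantified by luminescence.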
ClpP mod: qHTS Assay for Activators of ClpP; purified B. subtilis ClpP, FRET peptide cleavage, 20 min; Potency, µM (highest dose often 57.5 µM), for the others: at the highest dose activity change, negative = active; hit rate 1.9% among 340,000; active means well fitted falling curve with a large enough effect; inconclusive means small, poorly fitted or top-dose-only effect; inactive means no such curve, though single readings can be large or run the other way; further: potency means the concentration at half of the fitted maximal effect; the source files actives as falling curves though it sought activators and does not explain the sign; nearly all actives have a fitted effect of over 65% in size
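Buffer: 100 mM Tris/HCl pH8, 100 mM KCl, 0.05% low protease BSA, 2.5% glycerol, 0.01% Tween-20. ClpP 10 microg/mL final; 20 min RT; delta FRET normalized to ADEP and DMSO controls.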
Active calls of the source: *; ? = inconclusive; . = no result shown; [ ] = another dose, or the depositor's remark. Hits are enriched below; roughly 21% of the tested compounds scored in any of these assays. Unless noted, the call rests on the fitted dose curve; in most records, active means well fitted inhibition curve with a large enough effect; inconclusive means small, poorly fitted or top-dose-only effect; inactive means flat fitted curve, though single readings scatter.

SMILES | D3 antag | D3 ag | DT40 TDP1 CPT | IL1B secr inh | TDP1 cell noCPT | ClpP mod
CCC(C)[C@H](NC(=O)[C@H](Cc1ccccc1)n1c(=O)[nH]c2ccccc2c1=O)C(=O)N1CCC[C@@H]1C(=O)O (some centres not stated) | -8 | -1 | 12% | 25 | 3% | -20%
O=C(CSc1nnc2scc(-c3ccccc3)n12)Nc1nsc(-c2ccccc2)n1 | 5 | 25 | 15µM* | ? | 23µM* | 1%
Cn1c(=O)c2c(nc(CN3CCN(C(=O)c4ccco4)CC3)n2Cc2ccccc2)n(C)c1=O | -21 | -5 | -20% | -21 | ? | -4%
Cc1onc(-c2ccccc2)c1C(=O)NCC(=O)Nc1cc(Cl)ccc1Cl | 0 | -2 | ? | ? | ? | ?
Cc1cc(C)n(-c2nc(C)c(C)c(=O)n2CC(=O)Nc2ccc(Cl)c(Cl)c2)n1 | . | -10 | 15µM* | . | 7.3µM* | 1%
O=C(c1n[nH]c2c1CCCC2)N1CCOc2ccc(C(O)C(c3ccccc3)c3ccccc3)cc2C1 (configuration not stated) | . | . | 19%[9.04 µM] | . | ? | .
COC(=O)[C@]12CCCCC=C1N(Cc1cccc3ccccc13)C(=O)[C@H](CC(=O)NCc1cccc(C(F)(F)F)c1)C2 | 5 | -6 | ? | -73* | ? | -8%
Cc1cc(C)c2c(c1)/C(=N/Nc1ccc(S(N)(=O)=O)cc1[N+](=O)[O-])CCC2 | -25 | 3 | ? | 26 | ? | -3%
Cc1ccc2c(=O)cc(C(=O)Nc3ccc(S(=O)(=O)N(C)Cc4ccccc4)cc3)oc2c1 | . | -2 | ? | . | ? | -8%
O=C(N/N=C/c1ccco1)c1cc(-c2ccc3ccccc3c2)n[nH]1 | -75* | 1 | 13µM* | -67* | 23µM* | -4%
CC(C)Oc1ccc(CNC(=O)C(C)n2ccc3cc(S(=O)(=O)N4CCCCCC4)ccc32)cc1 (configuration not stated) | . | 8 | ? | . | 21µM* | -11%
CC12c3ccccc3C(c3ccccc31)C1C(=O)N(c3ccncc3)C(=O)C12 (configuration not stated) | 1 | 9 | 16µM* | 0 | 16µM* | -1%
COc1ccc(N(CC(=O)NCc2ccc(Cl)cc2)S(=O)(=O)c2ccccc2[N+](=O)[O-])c(OC)c1 | 1 | 1 | ? | ? | ? | .
Cn1ncc(S(=O)(=O)Cc2ccccc2)c(Cl)c1=O | 4 | 14 | 1.5µM* | . | 3.3µM* | .
COc1cccc(CN2CCC(C(=O)Nc3ccc(-c4cccc(C)c4)cc3)CC2)c1O | 2 | -5 | 16µM* | 0 | 16µM* | -4%
Cc1cccc(CN2CCC(C(=O)Nc3ccc(Oc4cccnc4)cc3)CC2)c1 | ? | -27 | ? | -6 | ? | -1%
Cc1ccc(S(=O)(=O)N2CCC(NC(=O)c3cccnc3)CC2)cc1Cl | 0 | 0 | 2% | -4 | -15% | .
CCc1ccc(NC(=O)c2ccc(F)c(S(=O)(=O)N(C)C3CCCCC3)c2)cc1 | . | 8 | ? | . | 21µM* | -7%
COc1ccc(C(=O)N2CCN(c3cccc(Cl)c3)CC2)cc1S(=O)(=O)NC1CC1 | 9 | 6 | 15µM* | 22 | 15µM* | 0%
Cc1ccc(-c2c(C(=O)NCCc3ccc(Cl)cc3)oc(=O)c3ccccc23)cc1 | . | -1 | ? | . | ? | -4%
COCCNc1ncncc1-c1c(C)noc1C | . | . | -10% | . | -4% | .
CSc1ccc(CNc2ccc(Cl)cc2)cc1 | -15 | -6 | -1% | -73* | -6% | -1%
CC(C)C[C@@H](COCc1cccc(Cl)c1)N1CCN(C(=O)c2cccc(C(F)(F)F)c2)CCC1=O | 1 | -1 | ? | ? | 16µM* | -3%
Cc1ccc(N(CCC#N)C(=O)CSc2nc3ccccc3c(=O)[nH]2)cc1 | 6 | 1 | ? | 17 | 1% | -2%
CCOCCc1nn2c(=O)cc(COC(=O)C(CC)c3ccccc3)nc2s1 (configuration not stated) | . | 4 | ? | . | ? | -4%
Nc1nonc1-c1nc2ccccc2n1Cc1ccccc1 | 18 | 4 | ? | ? | 29µM* | 7%
CCCCOc1cccc(C(=O)N(Cc2ccc(Cl)cc2)C2CCS(=O)(=O)C2)c1 (configuration not stated) | . | -9 | 15µM* | . | ? | -6%
